# Screens: PubChem, National Center for Advancing Translational Sciences (NCATS)
# TSHR antagonist = Antagonists of the Thyroid Stimulating Hormone Receptor: HTS campaign; TSHR-expressing cells, TSH-stimulated cAMP HTRF, 2 h; stronger effect = lower value; AID 504810, 2011; activity change, negative = inhibition, % at 11.5 µM; Thyrotropin receptor (Homo sapiens), P16473; 330,000 compounds, 0.2% hits;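 active = activity change below a set negative limit, meaning inhibition stronger than a set level, cut at about -70% in these data; inconclusive = activity change between two set negative limits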; also: % is scaled to controls: 0 for no effect and ±100 for the full control effect
# Target sequence (P16473 whole entry, looked up): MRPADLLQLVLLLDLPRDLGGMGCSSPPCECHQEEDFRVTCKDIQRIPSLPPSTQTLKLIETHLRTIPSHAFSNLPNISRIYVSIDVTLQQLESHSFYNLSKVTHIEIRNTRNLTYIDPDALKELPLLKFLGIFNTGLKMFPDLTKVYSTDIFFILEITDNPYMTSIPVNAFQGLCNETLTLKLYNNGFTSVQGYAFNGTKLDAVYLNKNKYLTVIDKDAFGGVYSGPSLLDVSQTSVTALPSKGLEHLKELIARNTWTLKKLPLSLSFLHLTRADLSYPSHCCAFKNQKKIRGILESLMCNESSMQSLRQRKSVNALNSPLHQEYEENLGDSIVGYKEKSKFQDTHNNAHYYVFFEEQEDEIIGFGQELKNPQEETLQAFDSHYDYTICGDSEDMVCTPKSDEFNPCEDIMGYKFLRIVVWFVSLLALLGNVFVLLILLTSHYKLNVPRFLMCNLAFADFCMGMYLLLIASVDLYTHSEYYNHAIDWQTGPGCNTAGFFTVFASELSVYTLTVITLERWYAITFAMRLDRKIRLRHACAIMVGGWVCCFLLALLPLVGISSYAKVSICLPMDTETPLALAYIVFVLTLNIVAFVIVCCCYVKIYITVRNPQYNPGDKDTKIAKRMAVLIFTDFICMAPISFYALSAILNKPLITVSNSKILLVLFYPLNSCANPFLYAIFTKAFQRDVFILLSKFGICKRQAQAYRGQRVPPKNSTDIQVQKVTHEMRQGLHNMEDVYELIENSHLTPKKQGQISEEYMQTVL
#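 Inhibition of cAMP made by TSHR-expressing cells under TSH stimulation (4nM final, EC80; 2 h, 37 deg C) is quantified with a one-step lysis HTRF kit, anti-cAMP cryptate versus cAMP-d2.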
# uPA generation = qHTS for Inhibitors of Cell Surface uPA Generation | cell surface uPA generation assay, qHTS | Potency, µM (series often up to 38.3 µM), for inactives: top-dose activity change, negative = inhibition, hits mostly inhibitors | 330,000 compounds, 0.31% hits; active = well fitted inhibition curve with a large enough effect; inconclusive = small, poorly fitted or top-dose-only effect; inactive = no such curve, though single readings can be large or run the other way; tested in mouse RAW 264.7 cells; also: potency is read from the fitted curve at half-maximal effect; % is scaled to controls: 0 for no effect and ±100 for the full control effect; nearly all actives have a fitted effect of over 55% in size
# Mm-Cpn inhibitor = Inhibitors of TCP-1 ring complex (TRiC) of Methanococcus maripaludis (MmCpn): qHTS; Chaperonin Mm-Cpn (Methanococcus maripaludis); 330,000 compounds, 0.031% hits; Potency, µM (titrated, usually from 76.9 µM), for the others: top-dose activity, negative = inhibition, hits mostly inhibitors; purified Mm-Cpn ATPase, ADP Transcreener TR-FRET; active = well fitted inhibition curve with a large enough effect; inconclusive = small, poorly fitted or top-dose-only effect; also: potency is read from the fitted curve at half-maximal effect; % is scaled to controls: 0 for no effect and ±100 for the full control effect; nearly all actives have a fitted effect of over 80% in size
#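 25 nM Mm-CPN + cpd, 10 min 37°C; + 10 uM ATP, 30 min 37°C; buffer 30 mM Tris pH 7.4, 100 mM KCl, 5 mM MgCl2, 1 mM DTT; Transcreener ADP HTRF detection 30 min RT.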
# gsp antag = qHTS for Antagonists of gsp, the Etiologic Mutation Responsible for Fibrous Dysplasia/McCune-Albright Syndrome: qHTS; gsp-mutant cells, cAMP HTRF, 30 min; AID 624288, 2012; Potency, µM (top dose mostly 76.9 µM), for the others: top-dose activity change, negative = inhibition, usual class: inhibitors; 340,000 compounds, 0.4% hits; calls by dose curve; cell line not stated here;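 also: intracellular cAMP measured with PDE inhibitor Ro 20-1724 present during compound exposure; potency is read from the fitted curve at half-maximal effect; % is scaled to controls: 0 for no effect and ±100 for the full control effect; nearly all actives have a fitted effect of over 65% in size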
#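 Cells in G418 medium, seeded 16-24 h, 37C; buffer exchange to DPBS + 1 mM CaCl2, 0.5 mM MgCl2, 0.05% BSA; cpds in DMSO + […] (300 uM stock), 30 min 37C; HTRF cAMP detection.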
# CCT modulator = High-Throughput Screening for Modulators of Cytosolic Chaperonin Activity; AID 651819, 2012; activity change, % (no concentration beside the values), hits read low; purified chaperonin ATPase assay, HTRF ADP detection, 30 min; 360,000 compounds, 0.3% hits; in the data active = activity change below about -30%; also: % is scaled to controls: 0 for no effect and ±100 for the full control effect
#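 TRiC (40 or 20 nM final, by batch activity) in 30 mM Tris pH 7.4, 100 mM KCl, 5 mM MgCl2, 1 mM DTT was treated with compound at 76 uM single dose, then 10 uM ATP, 30 min at 37 °C. ADP was read by HTRF Transcreener.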
# gsp ag = qHTS for Agonist of gsp, the Etiologic Mutation Responsible for Fibrous Dysplasia/McCune-Albright Syndrome: qHTS | gsp mutant cells, cAMP HTRF, 30 min | Potency, µM (top dose mostly 76.9 µM), for the others: top-dose activation (cAMP increase), most hits filed as activators | 340,000 compounds, 0.13% hits; active = well fitted activation curve with a large enough effect; inconclusive = small, poorly fitted or top-dose-only effect, or another doubt; inactive = no such curve, though single readings can be large or run the other way; cell line not stated here;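 also: phosphodiesterase inhibitor Ro 20-1724 added with compounds to block cAMP breakdown; potency is read from the fitted curve at half-maximal effect; nearly all actives have a fitted effect of over 60% in size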
#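 Cells stably selected in G418 were plated at 2000/well, grown 16-24 hr, then given compounds in DMSO with the PDE inhibitor […] (300 uM solution added) for 30 min at 37C; cAMP was read by HTRF.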
# * hit, by the source's call; ? = inconclusive; . = no result given; ! = a repeat was not active; [ ] = remark or other dose. Hits are enriched below; roughly 1.2% of the tested compounds scored in any of these assays.
SMILES,TSHR antagonist,uPA generation,Mm-Cpn inhibitor,gsp antag,CCT modulator,gsp ag
Cc1ccccc1-n1nc2c(c1NC(=O)C(C)C)CS(=O)(=O)C2,-4,1%,0%,5%,0,?
Cc1ccc(-c2nnc(SCC(=O)Nc3ccccc3F)o2)cc1,-10,8.9µM*,-1%,-5%,0,-80%
Cc1ccc(-n2c(=S)[nH]c3c(oc4ccccc43)c2=O)cc1,35,-7%,-4%,10%,-4,5.6µM*
O=C(CCc1ccc(S(=O)(=O)N2CCOCC2)cc1)Nc1nc(COc2ccccc2)cs1,-42,.,-1%,28µM*,-1,0%
COc1ccccc1-n1c(-c2ccccc2)c[n+]2c1CCc1ccccc1-2,-17,11µM*!,2%,1%,-3,-47%
CC1=CC(=C2C(=O)c3ccccc3C2=O)C=C(C)N1C,2,-11%,-2%,-6%,1,-12%[15.4 µM]
CCC(C)(C)c1ccc(OCCCC[n+]2cccc(C)c2C)c(C(C)(C)CC)c1,-6,8.9µM*,0%,-4%,2,8%
CC1CC(=O)Nc2ccccc2N1 (centres undefined),.,-10%,.,5%,0,0%
Cc1ccc(-n2nc3c(=O)n(C(C)C(=O)NC4CC4)nc(C)c3c2C)cc1 (centres undefined),-114*,-14%,-1%,1%,1,-45%
COC(=O)c1ccc(CNC(=O)c2ccc3c(c2)NC(=O)CS3)cc1,-7,8%,-4%,-4%,-4,-56%
Cc1cccc2c1-c1sc(C(=O)NCCCN3CCCC(C)C3)cc1CO2 (centres undefined),-75*,?,-7%,8%,-1,?
COc1ccc(OC)c(NC(=O)c2cc(S(=O)(=O)NCc3ccco3)ccc2F)c1,-44,.,1%,-1%,-1,-15%
Cc1cc(C)n2nc(S(=O)(=O)N(CC(C)C)CC(C)C)nc2n1,-2,11%,-1%,10%,0,-33%
CSCC[C@H](NC(=O)COc1ccc(Cl)cc1)c1nc2ccccc2[nH]1,24,-3%,0%,7.9µM*,-2,4%[15.4 µM]
CCCCc1ccc(NC(=O)Nc2cc(C)nn2C)cc1,-4,5%,1%,1%,-111*,19%[15.4 µM]
Cc1nn2c(CN(C(=O)CN3CCOCC3)c3ccccc3)nnc2c2ccccc12,29,-4%,-1%,16%,-34*,50%[15.4 µM]
Cn1c(=O)c2c(nc(CN3CCc4ccccc4C3)n2Cc2cccc(Cl)c2)n(C)c1=O,-6,7.9µM*,-8%,15%,0,?
Cc1ccc2nc(C)cc(Nc3ccc([N+](=O)[O-])cc3)c2c1,7,-5%,0%,7%,-2,6%
Cc1ccc(-c2cc(=O)c3cc(C)ccc3[nH]2)cc1,-12,1.1µM*,-1%,-1%,0,.
CCOC(=O)N(C)c1c(CC)nc2c(OCCOc3ccccc3)cccn12,.,.,.,.,0,.
O=c1cc(-c2ccccc2)nc2nc(SCc3ccccc3)[nH]n12,-9,2%,0%,25µM*,-2,-17%
COc1ccc(C2=Nn3c([n+](C)c4ccccc43)SC2)cc1,-3,3.5µM*,0%,2%,-3,18%
O=c1cc(-c2ccccc2)[nH]c2ccc(F)cc12,-6,0.4µM*,3%,18%,-1,29%
COc1ccc(C)cc1NS(=O)(=O)c1cc(C)ccc1C,-8,.,0%,4%,-3,?
Cn1c(C(=O)NCC2CCCO2)cc2c(=O)n3ccccc3nc21 (centres undefined),15,2%,-3%,5%,-2,13µM*
SMILES,TSHR antagonist,uPA generation,Mm-Cpn inhibitor,gsp antag,CCT modulator,gsp ag
CCOC(=O)C(=O)Nc1ccc(Oc2ccccc2)cc1,-28,4%,-2%[15.4 µM],-1%,1,-74%
CN1C(=O)/C(=C/c2ccccc2F)Sc2ccc(C(=O)NCC3CCCO3)cc21 (centres undefined),-1,-12%,0%,32µM*,-2,?
C=CCc1c(C)nc2cc(-c3ccc(C)cc3)[nH]n2c1=O,7,11µM*,2%,-8%,-1,1%
O=C(CSc1nc2ccc(Cl)cc2[nH]1)NC1CCCC1,-2,11%,4%,-19%,1,?
Cc1ccc[n+](/C(=C\C(=C=[N-])C#N)C(=O)c2ccc(Cl)cc2)c1,-6,2%,-3%,0%,0,6%
CCC1C(=O)C(CC)C(c2ccccc2)NC1c1ccccc1 (centres undefined),11,-2%,0%,-11%,-50*,1%
COC(=O)c1sc(S(=O)(=O)N2CCC(C(N)=O)CC2)c(C(=O)OC)c1C,-1,-1%,0%,-2%,-33*,-9%
CCOC(=O)CNC(=O)CSc1nc(-c2ccc(C)cc2)ns1,-5,-5%,2%,11µM*,0,-29%[15.4 µM]
CC(Oc1ccc(Cl)cc1Cl)C(=O)Nc1ccc2oc(-c3ccncc3)nc2c1 (centres undefined),-13,-2%,3%,32µM*,0,2%
Cc1ccc(NC(=O)CSc2ncnc3ccccc23)cc1S(=O)(=O)N1CCCCC1,?,-14%,?,?,0,-13%[15.4 µM]
COc1cccc(C(=O)Nc2ccc3ccccc3c2)c1,5,-3%,1%,-2%,-1,4%[15.4 µM]
N#Cc1ccsc1NC(=O)CN1CCCCCC1,8,7%,-7%,0%,-1,8%
Cc1cc(-c2ccccc2)nc(SCC(=O)c2cccc([N+](=O)[O-])c2)n1,-7,-6%,0%,-7%,0,?
O=C(Nc1ccc2c(c1)OCCO2)N1CCOCC1,15,-5%,-1%,9%,-4,-7%[15.4 µM]
CCOC(=O)c1ccc(NC(=O)c2nc(S(=O)(=O)Cc3ccccc3)ncc2Cl)cc1,?,-3%,-4%,-13%,0,-30%[15.4 µM]
